Screening results as filed in PubChem.
MCF10A rerep – DNA re-replication induction in MCF 10a cells; MCF 10A DNA re-replication, Hoechst nuclear intensity, 48 h; Potency, µM (highest dose often 46.1 µM), without a hit: at the top dose activity, positive = re-replication, usual class: activators; 350,000 compounds, 2.9% hits; AID 624296; note: potency is the fitted concentration of half-maximal effect; % of control where 0% means no effect; nearly all actives have a fitted effect of over 50% in size
SW480 rereplic – inducers of DNA re-replication in SW480 colon cancer cells; Potency, µM (series often up to 46.1 µM), without a hit: at the highest dose re-replication activation, most hits filed as activators; SW480 DNA re-replication, Hoechst DNA content imaging, 48 h; 340,000 compounds, 1.8% hits; note: potency is the fitted concentration of half-maximal effect; % of control where 0% means no effect; nearly all actives have a fitted effect of over 55% in size
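Cells (250 per well) received 23 nL compound or DMSO by pin tool and were kept 48 hr at 37 C, 5% CO2. Nuclei were then stained with Hoechst for 40 min and scanned for DNA content.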
IL1B secr inh – blocks inflammasome-driven IL-1 beta release; THP-1 LPS/ATP IL-1B secretion, AlphaLISA, 16 h; active compounds read low; activity change, % at 57.5 µM; 360,000 compounds, 4.7% hits; AID 743279; in the data active = activity change below about -50%; inconclusive = mostly about -30% to -49%; note: % is set by controls: 0 for no effect and ±100 for the full control effect
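THP-1 cells pretreated 1 hr with compounds (up to 57.5 uM final), then stimulated with LPS (250 ng/mL final) plus ATP (1.25 mM final); secreted IL-1B measured by AlphaLISA after 16 hr, decreased signal indicating inhibition.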
Vif-A3F inh – blocks the Vif interaction with APOBEC3F; Potency, µM (top dose mostly 46.1 µM), for inactives: at the top dose activity, negative = active; 390,000 compounds, 0.2% hits; HeLa A3F-eYFP + Vif (tagged APOBEC3F with the HIV-1 protein that degrades it), YFP fluorescence increase; note: potency is the fitted concentration of half-maximal effect; % of control where 0% means no effect; nearly all actives have a fitted effect of over 65% in size
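HeLa cells stably expressing A3F-eYFP plus Vif, plated and incubated overnight at 37 deg C, then exposed to compounds overnight at 37 deg C. Blocked degradation read as raised yellow fluorescence (Ex 488/Em 500-530).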
Giardia kill – Giardia lamblia killing | Giardia lamblia trophozoite viability | activity change, % at 7.66 µM, hits read low | 340,000 compounds, 0.15% hits; in the data active = activity change below about -80%; inconclusive = between about -30% and that limit;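 note: parasites exposed to compound for two days anaerobically before the ATP read; % is set by controls: 0 for no effect and ±100 for the full control effect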
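Giardia trophozoites, 100 cells per well, were exposed to compounds for 48 hrs at 37 deg C under anaerobic conditions; viability was then read as ATP content by bioluminescence after 15-30 min at room temperature.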
Vif-A3G inh – blocks the Vif interaction with human APOBEC3G | Q9HC16 | HeLa A3G-eYFP + Vif (tagged APOBEC3G with the HIV-1 protein that degrades it), YFP fluorescence, overnight | Potency, µM (doses to about 46.1 µM), inactives show at the highest dose activity, negative = active, hits mostly inhibitors | 410,000 compounds, 0.076% hits; note: potency is the fitted concentration of half-maximal effect; % is set by controls: 0 for no effect and ±100 for the full control effect; nearly all actives have a fitted effect of over 60% in size
Target sequence (Q9HC16 whole entry, looked up): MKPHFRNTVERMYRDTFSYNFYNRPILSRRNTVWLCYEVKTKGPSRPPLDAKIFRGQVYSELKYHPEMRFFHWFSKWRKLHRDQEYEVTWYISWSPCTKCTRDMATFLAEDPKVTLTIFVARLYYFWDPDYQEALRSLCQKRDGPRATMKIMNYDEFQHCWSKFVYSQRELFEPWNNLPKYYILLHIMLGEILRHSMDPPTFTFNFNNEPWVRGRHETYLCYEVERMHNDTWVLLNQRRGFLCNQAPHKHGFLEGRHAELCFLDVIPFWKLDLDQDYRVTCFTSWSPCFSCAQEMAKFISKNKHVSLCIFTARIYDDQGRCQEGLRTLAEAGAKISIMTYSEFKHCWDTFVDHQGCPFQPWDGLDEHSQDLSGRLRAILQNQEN
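HeLa cells stably expressing Vif and C-terminally eYFP-tagged A3G, seeded overnight at 37 deg C, then exposed to compound by pintool overnight at 37 deg C. Rise in yellow fluorescence (Ex 488/Em 500-530, Acumen) marks blocked Vif-driven A3G degradation.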
Active calls of the source: *; i = inactive; ? = inconclusive; nt = no result given; [ ] = dose if it differs, or a comment. Most compounds without a hit are left out; they make up all but 6.9% or so of the library. Unless noted, calls come from the whole dose curve; as a rule, active = well fitted curve in the direction sought with a large enough effect; inconclusive = small, poorly fitted or top-dose-only effect, or another doubt; inactive = no such curve, though single readings can be large; an effect the other way counts as inactive or inconclusive.

SMILES	MCF10A rerep	SW480 rereplic	IL1B secr inh	Vif-A3F inh	Giardia kill	Vif-A3G inh
COc1cccc(-n2c(C)nc3c(cnn3-c3ccc(C)c(C)c3)c2=O)c1	nt	nt	nt	7%	nt	-1%
CC1=NN(C(N)=S)C(=O)C1N=Nc1ccccc1Cl (centres undefined)	?	8.2µM*	-7	0%	?	9%
O=C(NCc1ccc(OC(F)(F)F)cc1)c1cccc2c1C(=O)c1ccc(N3CCC(Cc4ccccc4)CC3)cc1S2(=O)=O	5.8µM*	-2%	-2	?	7	-9%
Cn1nnnc1SC(C(=O)Nc1cccc(C(F)(F)F)c1)c1ccccc1 (centres undefined)	?	0%	-72*	-4%	10	4%
COc1ccc(-c2nc(Cn3c(SCc4ccc(C)cc4)nc4cccnc43)c(C)o2)cc1OC	nt	nt	nt	-13%	nt	?
O=C(/C=C/c1ccccc1)Nc1cccc(C(=O)NC2CC2)c1	-3%	?	-64*	4%	-14	-1%
O=C(CCSc1nc2ccccc2s1)N/N=C/c1c(O)ccc2ccccc12	21µM*	6.5µM*	192	-3%	2	-9%
Cc1cc(=O)c(C(=O)Nc2cccc(C(=O)NC3CC3)c2)nn1-c1ccccc1Cl	-3%	?	-54*	2%	21	0%
CCOC(=O)c1cnc2c(OC)cccc2c1N1CCN(c2ccccn2)CC1	?	-6%	-53*	2%	2	-16%
Cc1cccc(NC(=O)CSc2nnc(-c3ccco3)c(-c3ccco3)n2)c1	?	-9%	-94*	-7%	22	-1%
O=c1[nH]c(CSc2nnc(Nc3ccccc3)s2)nc2ccccc12	22%	16µM*	41	-7%	-2	4%
Cc1cc(-c2ccc(S(=O)(=O)N3CCN(c4ccc(Cl)cc4)CC3)s2)on1	nt	nt	nt	-18%	nt	-2%
C#CCN(C[C@@H]1[C@@H](OC(=O)Nc2c(C)noc2C)[C@@H](OC(=O)Nc2c(C)noc2C)Cn2c(=O)n(CCCCCC)c(=O)n21)S(=O)(=O)c1ccc(C)cc1	nt	nt	-59*	-7%	nt	-9%
N#CC1=CN(Cc2ccccc2)C=C(/C=N/Nc2ccccc2)C1	?	10%	-80*	?	18	?
CCOc1ccc(CNC(=O)c2ccc3c(c2)c(C)c(C)n3Cc2ccccc2)cc1OC	nt	nt	nt	-2%	nt	1%
CCOC(=O)c1ccc(NC(=O)c2cc3c(n(-c4ccc(C)cc4)c2=O)CC(C)(C)CC3=O)cc1	nt	nt	nt	-4%	nt	3%
O=C(O)c1ccc(N=Nc2c(O)ccc3ncccc23)cc1	3%	15µM*	19	-3%	-10	0%
O=C(CSc1nc(-c2ccccc2)c(-c2ccccc2)o1)N1CCOCC1	16µM*	2%	-7	-9%	-13	-10%
CC(C)NCC(=O)C12CC3CC(CC(C3)C1)C2	14%	-3%	-4	7%	3	2%
CCn1c(=O)c2cc(C(=O)NCCOC)sc2c2ccccc21	13%	-9%	?	4%	-19	-8%
O=C(CCCN1C(=O)/C(=C/c2ccccc2Cl)SC1=S)NNC(=O)c1ccccc1	?	13%	-102*	-7%	-12	2%
COc1ccc(OC)c(S(=O)(=O)N2CCC(C(=O)Nc3cc(C)ccc3C)CC2)c1	?	4.6µM*	-24	-9%	-2	1%
COc1ccc(-n2ncc(C(=O)NCc3cccs3)c2C2CCN(C(=O)OC(C)(C)C)CC2)cc1	nt	nt	nt	11%	nt	-2%
Cc1nnc(NC(=O)c2sc3ccccc3c2Cl)s1	20%	-2%	0	nt	-84*	0%
CC(C)Oc1ccc(C(=O)Nc2nnc(SCC(=O)N3CCOCC3)s2)cc1	-4%	-2%	4	-9%	-95*	-5%
SMILES	MCF10A rerep	SW480 rereplic	IL1B secr inh	Vif-A3F inh	Giardia kill	Vif-A3G inh
Cn1c(SCC(=O)N2CC(=O)Nc3ccccc32)nc2ccccc2c1=O	-5%	-3%	?	-4%	-23	-16%
COc1ccc(C2C3C=CCCC3(C)C(=O)N2Cc2ccccc2)cc1Cl (centres undefined)	nt	nt	nt	nt	-7	-5%
O=C(NC1CCCC1)C(c1ccc(F)cc1)N(Cc1ccc(Cl)cc1)C(=O)CCl (centres undefined)	11%	1%	-102*	4%	-13	0%
C/C(=N\Nc1cc(C)nc(-c2ccccc2)n1)c1cccc([N+](=O)[O-])c1	0.73µM*	6%	-29	5%	-19	0%
Cc1ccc(S(=O)(=O)Nc2cc(-c3nn(C)c(=O)c4ccccc34)ccc2N2CCOCC2)cc1	?	16µM*	18	-13%	-13	?
Cc1ccc(NC(=O)CSc2nnc(-c3n[nH]c4ccccc34)n2-c2ccccc2)c(C)c1	?	6%	-51*	1%	-4	-12%
O=S(=O)(/N=C(\Sc1ccc(Cl)cc1)c1ccccc1)c1ccccc1	6%	-3%	-113*	-12%	-12	1%
COc1ccc(S(=O)(=O)N2CCN(Cc3nc4ccc(C)cc4o3)CC2)cc1	nt	nt	nt	-1%	nt	3%
C/C(=N\NC(=O)c1ccccc1F)c1cccc(NC(=O)c2ccccc2)c1	8%	1%	-2	0%	0	-4%
COc1ccccc1-c1cc(C(=O)NCCc2ccccc2)no1	15µM*	?	14	-10%	12	?
CCCCCCSc1cc(-c2nc3cc(C)ccn3c2NC2CCCCC2)ccc1OC	?	-2%	-21	-15%	29	-18%
Cc1cc(C)cc(-n2ncc3c2CCCC3NC(=O)c2ccccc2)c1 (centres undefined)	nt	nt	-13	0%	nt	0%
O=C1/C(=C/c2ccccc2[N+](=O)[O-])COc2ccccc21	?	-349%[1.84 µM]	-104*	-12%	17	?
Cn1cc(/C=N\NC(=O)C2COc3ccccc3O2)c2ccccc21 (centres undefined)	5.8µM*	17%	nt	nt	nt	nt
COC(=O)C1=CNC=C(C(=O)OC)C1c1ccccc1Cl	?	?	37	8%	2	0%
CCOC(=O)c1cc(-c2ccc(C)cc2)n(CCC(=O)N2CCN(c3ccccn3)CC2)c1C	?	4%	-56*	2%	-12	-1%
C/C(=N/NC(=O)c1cc(-c2ccc(Br)s2)[nH]n1)c1ccco1	-7%	-13%	-69*	0%	0	-12%
CCOc1ccc(-c2nc(SCC(=O)Nc3cc(F)ccc3F)n3[nH]c(=O)cc3n2)cc1	nt	nt	nt	-4%	nt	2%
CCCCc1nc2ccccc2c(N)c1CCC (tested in a mixture with another compound)	4%	-1%	-97*	-6%	-8	-9%
N=c1c(S(=O)(=O)c2ccccc2)cc2c(=O)n3ccccc3nc2n1Cc1ccco1	1%	18%	-79*	2%	-8	-1%
